According to PubChem BioAssay (NCATS):
“And” between values parts separate entries of the source, which are not always exact repeats. Equal entries are not always repeated. Records with an inconclusive call do not appear. The source made the active and inactive calls. Unless noted, calls follow the shape of the dose curve; as a rule, active = well fitted inhibition curve with a large enough effect; inconclusive = small, poorly fitted or top-dose-only effect; inactive = flat fitted curve, though single readings scatter. Where a SMILES comes first, the peptide text is derived from it. [ ]: non-standard residue; d: D form. pGlu = O=C1CC[C@@H](C(=O)O)N1

tested on: not listed separately; assay: Drug repurposing screens with cells derived from glioblastoma tumor samples (AID 1345199); conditions: GBM patient neurospheres viability, ATP luminescence, 48 h; at 46.1 µM (top of the series); tumour line C; also: nearly all actives have a fitted effect of over 40% in size; also: potency is read from the fitted curve at half-maximal effect; as to activity, negative = cell killing: % is scaled to controls: 0 for no effect and ±100 for the full control effect
In short: (§1)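 Primary testing used CD133+ neurospheres from four GBM patients, seven concentrations, 48 h exposure and ATP-based viability; confirmation added three slower-growing patient lines.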

SMILES	activity, negative = cell killing
CCCCCCOC(=O)c1cccnc1	1.85% (inactive)
C[C@H](N)C(=O)N[C@@H](C)P(=O)(O)O	-19.1% (inactive)
O=C(O)c1ccc(NC2OC[C@@H](O)[C@H](O)[C@H]2O)cc1 (stereo partly drawn)	-13.1% (inactive)
Nc1nccs1	-24.6% (inactive)
c1ccc2ccccc2c1	-18.3% (inactive)
OCl	-3.94% (inactive)

tested on: astro; assay: as above; conditions: viability, ATP luminescence, 48 h; series mostly up to 45.9 µM; activity, negative = cell killing: at the top concentration
In short: as §1

SMILES	activity, negative = cell killing	Potency
NC(N)=O	-16.8% (inactive)	–
CC(C)(C)CC(C)(C)c1cc(Cc2cc(C(C)(C)CC(C)(C)C)cc(-n3nc4ccccc4n3)c2O)c(O)c(-n2nc3ccccc3n2)c1	-15.3% (inactive)	–
C[C@]12CC[C@@H]3c4ccc(O)cc4CC[C@H]3[C@@H]1CC[C@@H]2OP(=O)(O)O	-29.3% (inactive)	–
CC1CS(=O)(=O)CCN1/N=C/c1ccc([N+](=O)[O-])o1 (stereo not drawn)	-8.88% [at 21.2 µM] (inactive)	–
O=[n+]1ccn([O-])c2ccccc21	-22.3% (inactive)	–
CC1(C)[C@H]2CC[C@]1(C)[C@H](O)C2	-12.8% (inactive)	–
O=C(OC[C@H]1O[C@@H](OC(=O)c2cc(O)c(O)c(OC(=O)c3cc(O)c(O)c(O)c3)c2)[C@H](OC(=O)c2cc(O)c(O)c(OC(=O)c3cc(O)c(O)c(O)c3)c2)[C@@H](OC(=O)c2cc(O)c(O)c(OC(=O)c3cc(O)c(O)c(O)c3)c2)[C@@H]1OC(=O)c1cc(O)c(O)c(OC(=O)c2cc(O)c(O)c(O)c2)c1)c1cc(O)c(O)c(OC(=O)c2cc(O)c(O)c(O)c2)c1	–	2820 nM (active)
C=C(C)C1CC=C(C)CC1 (stereo not drawn)	-11.2% (inactive)	–
CC(C)O	-15.5% (inactive)	–
CCC(O)c1ccccc1 (stereo not drawn)	-4% (inactive)	–
CC(C)CCCCCCc1ccc(O)cc1	-21.8% (inactive)	–
CC[C@@H]1/C=C(\C)C[C@H](C)C[C@H](OC)[C@H]2O[C@@](O)(C(=O)C(=O)N3CCCC[C@H]3C(=O)O[C@H](/C(C)=C/[C@@H]3CC[C@@H](Cl)[C@H](OC)C3)[C@H](C)[C@@H](O)CC1=O)[C@H](C)C[C@@H]2OC	-12.1% (inactive)	–
OCC(O)CO	-16.1% (inactive)	–
CCCCCCCCCCCCOCCCN	-9.61% (inactive)	–
C[N+]1(C)[C@@H]2CC(OC(=O)C(O)(c3cccs3)c3cccs3)C[C@H]1[C@@H]1O[C@@H]12 (stereo partly drawn)	-8.59% (inactive)	–
OCc1ccccc1	-17.9% (inactive)	–
O=C(OCc1ccccc1)c1cccnc1	-3.83% (inactive)	–
CC[C@@H](C)[C@H](N)C(=O)O	-17% (inactive)	–
NCCN	-20.3% (inactive)	–

SMILES	activity, negative = cell killing	Potency
C/C=C/C=C/C(=O)O	-13.5% (inactive)	–
CC1=CCC2CC1C2(C)C (stereo not drawn)	-17.2% (inactive)	–
CC[C@H](C)[C@H](NC(=O)[C@H](Cc1ccccc1)NC(=O)[C@H](C)NC(=O)[C@H](CC(=O)O)NC(=O)[C@H](CCCCN)NC(=O)[C@H](CO)NC(=O)[C@@H]1CCCN1C(=O)[C@@H]1CCC(=O)N1)C(=O)NCC(=O)N[C@@H](CC(C)C)C(=O)N[C@@H](CCSC)C(N)=O ([pGlu]PSKDAFIGLM-NH2)	-20.3% (inactive)	–
O=C(O)/C=C/c1ccccc1	-13.4% (inactive)	–
CC(C)[C@@H]1CC[C@@H](C)C[C@H]1O	6.8% (inactive)	–
CO/N=C(\C(=O)N[C@@H]1C(=O)N2C(C(=O)O)=CCS[C@H]12)c1csc(N)n1	-3.9% (inactive)	–
CCCc1nc(C(C)(C)O)c(C(=O)OCc2oc(=O)oc2C)n1Cc1ccc(-c2ccccc2-c2nn[nH]n2)cc1	-4.67% (inactive)	–
CC(C)C[C@H](NC(=O)[C@@H](COC(C)(C)C)NC(=O)[C@H](Cc1ccc(O)cc1)NC(=O)[C@H](CO)NC(=O)[C@H](Cc1c[nH]c2ccccc12)NC(=O)[C@H](Cc1cnc[nH]1)NC(=O)[C@@H]1CCC(=O)N1)C(=O)N[C@@H](CCCN=C(N)N)C(=O)N1CCC[C@H]1C(=O)NNC(N)=O	–	inactive
COC(=O)c1ccccc1O	-16.2% (inactive)	–
O=C(NCCNCC(O)COc1ccc(O)cc1)N1CCOCC1 (stereo not drawn)	-9.75% (inactive)	–
C[C@H](CCC(=O)O)[C@H]1CC[C@H]2[C@@H]3CC[C@@H]4C[C@H](O)CC[C@]4(C)[C@H]3C[C@H](O)[C@]12C	-11.8% (inactive)	–
O=C(O)CN(CC(=O)O)CC1=CC2C(=CC1=O)Oc1cc(O)c(CN(CC(=O)O)CC(=O)O)cc1C21OC(=O)c2ccccc21 (stereo not drawn)	-26.5% (inactive)	–
CCCCCCOC(=O)c1cccnc1	-4.23% (inactive)	–
C[C@H](N)C(=O)N[C@@H](C)P(=O)(O)O	2.32% (inactive)	–
CC(=O)Nc1c(I)c(C(=O)N[C@H]2C(O)O[C@H](CO)[C@@H](O)[C@@H]2O)c(I)c(N(C)C(C)=O)c1I (stereo partly drawn)	1.76% [at 21.2 µM] (inactive)	–
O=C(O)c1ccc(NC2OC[C@@H](O)[C@H](O)[C@H]2O)cc1 (stereo partly drawn)	-9.73% (inactive)	–
Nc1nccs1	-12.4% (inactive)	–
c1ccc2ccccc2c1	3.66% (inactive)	–
OCl	-13.4% (inactive)	–

target: Nuclear receptor subfamily 1 group I member 2 (Rattus norvegicus) (UniProt Q9R1A7); assay: qHTS assay for small molecule activators of the rat pregnane X receptor (rPXR) signaling pathway (AID 651751; call rule not given here; also: 0% is about no effect); conditions: rPXR reporter cells, luciferase (One-Glo), 24 h
Sequence (Q9R1A7 whole entry, looked up): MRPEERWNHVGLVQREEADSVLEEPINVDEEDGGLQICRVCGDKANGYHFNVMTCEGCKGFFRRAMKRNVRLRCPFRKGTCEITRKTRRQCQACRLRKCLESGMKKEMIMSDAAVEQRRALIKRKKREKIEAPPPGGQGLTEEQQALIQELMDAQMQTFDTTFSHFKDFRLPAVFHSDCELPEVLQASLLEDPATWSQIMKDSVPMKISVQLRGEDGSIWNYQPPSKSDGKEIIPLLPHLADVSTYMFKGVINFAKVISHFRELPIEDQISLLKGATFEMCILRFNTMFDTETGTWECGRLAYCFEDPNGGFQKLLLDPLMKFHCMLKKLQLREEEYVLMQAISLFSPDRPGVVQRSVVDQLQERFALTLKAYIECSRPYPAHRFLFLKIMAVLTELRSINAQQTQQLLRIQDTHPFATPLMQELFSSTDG

SMILES	max response
NC(N)=O	3.1% (inactive)
C=C(C)C1CC=C(C)CC1 (stereo not drawn)	7.4% (inactive) and -2.46% (inactive)
CC(C)O	-7.02% (inactive)
CC(C)CCCCCCc1ccc(O)cc1	-1.23% (inactive)
OCC(O)CO	-2.39% (inactive) and -3.75% (inactive)
OCc1ccccc1	22.6% (inactive)
NCCN	4.88% (inactive)
CC1=CCC2CC1C2(C)C (stereo not drawn)	1.07% (inactive)
CC(C)[C@@H]1CC[C@@H](C)C[C@H]1O	-1.32% (inactive)
COC(=O)c1ccccc1O	-2.2% (inactive) and 1.51% (inactive)
C[C@H](CCC(=O)O)[C@H]1CC[C@H]2[C@@H]3CC[C@@H]4C[C@H](O)CC[C@]4(C)[C@H]3C[C@H](O)[C@]12C	-12.5% (inactive)
Nc1nccs1	-2.21% (inactive)
c1ccc2ccccc2c1	-1.58% (inactive) and 3.23% (inactive)
OCl	-4.49% (inactive)
